Structures are written as SMILES. Calls of active or inactive are those of the source. How the calls were made is not given here.

The subject of this assay is Aerobactin synthetase IucA (Klebsiella pneumoniae hvKP1). In words: IucA enzyme inhibition, primary screen, biochemical, Spectrum library (AID 1346200).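 Further: 100% = wells without compound and 0% = wells lacking enzyme.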 The settings on record: malachite green pyrophosphate, A620, at 8 µM, active compounds read low.
For the molecule `CCOC(=O)n1ccn(C)c1=S`, the activity remaining is 127% (inactive).

As for `Cc1cc(NC(=O)C2=C(O)c3ccccc3S(=O)(=O)N2C)no1`, the activity remaining is 94.1% (inactive).

For the molecule `O=C1C[C@@H](c2ccc(O)cc2)Oc2cc(O)cc(O)c21`, the activity remaining was 95.7% (inactive).

`C=CCCCCCCCCCCCc1ccco1`: the activity remaining is 99.3% (inactive).

`C[C@]12CCC3c4ccc(O)cc4CCC3C1C[C@@H](O)[C@@H]2O` (stereo not given in full): the activity remaining was 99.6% (inactive).

Take `CC(C)NCC(O)c1ccc(O)c(O)c1` (stereo not given): the activity remaining was 82.7% (inactive).

As for `CCC(=O)O[C@H](CC(=O)O)C[N+](C)(C)C`, the activity remaining was 107% (inactive).

Turning to `Cc1nnc(NS(=O)(=O)c2ccc(N)cc2)s1`, the activity remaining was 113% (inactive).

As for `CC(CCC(=O)O)[C@H]1CCC2C3CC[C@@H]4CCCC[C@]4(C)C3CC[C@@]21C` (stereo not given in full), the activity remaining was 108% (inactive).

Consider `COC(=O)[C@@H]1OC(=O)C2OC23[C@@]1(C)CCC1[C@]2(C)C(C[C@@H](O)[C@]13C)C(C)(C)[C@H](OC(C)=O)C[C@@H]2OC(C)=O` (stereo not given in full), for which the activity remaining is 96.4% (inactive).

`Cc1cc(O)c2c(c1)C(=O)c1cccc(O)c1C2=O`: the activity remaining is 107% (inactive).

On to `O=C(Cc1cccs1)NC1C(=O)N2C(C(=O)[O-])=C(C[n+]3ccccc3)CSC12` (stereo not given), for which the activity remaining was 109% (inactive).

As for `COc1cc2c(cc1OC)C(=O)C(CC1CCN(Cc3ccccc3)CC1)C2` (stereo not given), the activity remaining was 107% (inactive).

In the case of `CC1=CC(=O)CC(C)(C)C1(O)/C=C/C(C)=C\C(=O)O` (stereo not given), the activity remaining was 117% (inactive).

For the molecule `O=c1c(O)c(-c2ccc(O)c(O)c2)oc2c(O[C@@H]3O[C@H](CO)[C@H](O)[C@@H](O)[C@H]3O)c(O)cc(O)c12`, the activity remaining was 96.1% (inactive).

For `CC(=O)OC/C=C(C)/C=C/C=C(C)/C=C/C1=C(C)CCCC1(C)C`, the activity remaining was 92.2% (inactive).

Regarding `CO[C@H]1C[C@H](O[C@H]2[C@H](C)[C@@H](OC3O[C@H](C)C[C@H](N(C)C)[C@H]3OC(C)=O)[C@@H](C)C[C@]3(CO3)C(=O)[C@H](C)[C@@H](OC(C)=O)[C@@H](C)[C@@H](C)OC(=O)[C@@H]2C)O[C@@H](C)[C@@H]1OC(C)=O` (stereo not given in full), the activity remaining was 116% (inactive).

On to `CC12OC(=O)CC3C(C)(C)[C@H](O)C=C[C@]3(C)C1CC[C@]1(C)C2=CC(=O)O[C@H]1c1ccoc1` (stereo not given in full), for which the activity remaining is 118% (inactive).

`CC(=O)Oc1cc(C)c2c(c1C=O)Oc1c(c(C)c(OC(C)=O)c3c1C(OC(C)=O)OC3=O)OC2=O` (stereo not given): the activity remaining is 106% (inactive).

`C[C@@H]1CC[C@H]2[C@@H](C)C(O)O[C@@H]3OC4(C)CC[C@@H]1[C@]32OO4` (stereo not given in full): the activity remaining is 106% (inactive).

Regarding `C[C@H]1[C@H]2CCC3C4CC=C5C[C@@H](N(C)C)CC[C@]5(C)C4CC[C@@]32CN1C` (stereo not given in full), the activity remaining was 119% (inactive).

For the molecule `COc1cc(O)c2c(=O)c(O)c(-c3ccc(O)c(O)c3)oc2c1`, the activity remaining is 103% (inactive).

Turning to `C[C@H]1[C@H](C)CC[C@]2(C(=O)O)CC[C@]3(C)C(=CCC4[C@@]5(C)C[C@@H](O)[C@H](O)[C@@](C)(CO)C5[C@H](O)C[C@]43C)[C@H]12` (stereo not given in full), the activity remaining was 110% (inactive).

For `COC1C(O)C(O[C@H]2CC[C@]3(C=O)C4C(CC[C@]3(O)C2)[C@@]2(O)CC[C@H](C3=CC(=O)OC3)[C@@]2(C)C[C@H]4OC(C)=O)OC(C)C1OC(C)=O` (stereo not given in full), the activity remaining is 122% (inactive).

As for `COc1cc(O)c(C(=O)O)c(O)c1`, the activity remaining was 102% (inactive).

In the case of `CC(=O)O[C@@H]1CC2C(C)(C)[C@H](O)C=C[C@]2(C)C2CC[C@@]3(C)[C@H](c4ccoc4)OC(=O)C4OC43[C@@]21C` (stereo not given in full), the activity remaining is 107% (inactive).

In the case of `C[C@]12CCc3occc3C1CC[C@@]13C[C@@H](CCC12)[C@@](O)(CO)C3` (stereo not given in full), the activity remaining was 93.4% (inactive).

Take `CC1(C)S[C@@H]2[C@H](NC(=O)[C@H](C(=O)O)c3cccs3)C(=O)N2[C@H]1C(=O)O`: the activity remaining is 102% (inactive).

`O=C(/C=C/c1ccc(O)c(O)c1)O[C@@H]1C[C@](O)(C(=O)O)C[C@@H](O)[C@H]1O`: the activity remaining is 103% (inactive).

Turning to `Cc1cc(NS(=O)(=O)c2ccc(N)cc2)no1`, the activity remaining was 110% (inactive).

On to `CC(=O)O[C@@H]1CC2C(C)(C)CCC(=O)[C@]2(C)C2CC[C@@]3(C)[C@H](c4ccoc4)OC(=O)C4OC43[C@@]21C` (stereo not given in full), for which the activity remaining is 113% (inactive).

For `CC/C(=C(/CC)c1ccc(O)cc1)c1ccc(O)cc1`, the activity remaining is 104% (inactive).

`O=C(O)c1cccnc1`: the activity remaining is 120% (inactive).

In the case of `CCN(CC)CCNC(=O)COc1ccc(OC)cc1`, the activity remaining was 108% (inactive).

Turning to `O=c1c(O)c(-c2ccccc2)oc2ccccc12`, the activity remaining was 92.5% (inactive).

Regarding `CN(C)CCc1c[nH]c2ccc(C[C@H]3COC(=O)N3)cc12`, the activity remaining is 112% (inactive).

For `CCCCC(=O)Oc1ccccc1C(=O)O`, the activity remaining was 85.8% (inactive).

In the case of `CC(=O)OC1CCC2C3CCc4cc(O)ccc4C3CCC12C` (stereo not given), the activity remaining is 123% (inactive).

For the molecule `CO[C@H]1/C=C/O[C@@]2(C)Oc3c(C)c(O)c4c(O)c(c(C=NN5CCN(C)CC5)c(O)c4c3C2=O)NC(=O)/C(C)=C\C=C\C(C)[C@H](O)[C@@H](C)[C@@H](O)[C@@H](C)[C@@H](OC(C)=O)[C@@H]1C` (stereo not given in full), the activity remaining is 98.4% (inactive).

Consider `COc1ccc(-c2oc3c(CC=C(C)C)c(O[C@@H]4O[C@H](CO)[C@@H](O)[C@H](O)[C@H]4O)cc(O)c3c(=O)c2O[C@@H]2O[C@@H](C)[C@H](O)[C@@H](O)[C@H]2O)cc1`, for which the activity remaining was 121% (inactive).

For the origin of these results see PubChem BioAssay.
